Reference: PubChem BioAssay (Tox21)
Records with an inconclusive call do not appear. Where a call stands in place of a potency, no number is given. Active and inactive are the calls of the source. Unless noted, the call rests on the fitted dose curve; in most records, active means well fitted curve in the direction sought with a large enough effect in the repeat runs; inconclusive means weak or mixed curves; inactive means no such curve, though single readings can be large; an effect the other way counts as inactive or inconclusive.

Assays:
[1] = qHTS assay to identify small molecule antagonists of the retinoid-related orphan receptor gamma (ROR-gamma) signaling pathway - cell viability counter screen (AID 1159520); further: nearly all actives have a fitted effect of over 50% in size; further: potency means the concentration at half of the fitted maximal effect
Summary of the method: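 Tet-on ROR gamma CHO cells were given compounds for 2 hr, then doxycycline hyclate at 1 uM final, and incubated 16 hr at 37 C. Viability was measured as ATP content by CellTiter-Glo luminescence.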

[2] = molecular target: Nuclear receptor ROR-gamma (Homo sapiens) (UniProt P51449); test: qHTS assay to identify small molecule antagonists of the retinoid-related orphan receptor gamma (ROR-gamma) signaling pathway (AID 1159521; further: nearly all actives have a fitted effect of over 50% in size; further: potency means the concentration at half of the fitted maximal effect)
Summary of the method: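 Luminescence readout (ONE-Glo, 30 min RT) after 16 h doxycycline induction; loss of signal scored as antagonism. CHO cells with TET-inducible RORγ and RORE-LUC reporter; compounds added 2 h before 1 uM final doxycycline.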

[3] = qHTS assay to identify small molecule agonists of the RXR signaling pathway - cell viability counter screen (AID 1159529); further: nearly all actives have a fitted effect of over 50% in size; further: potency means the concentration at half of the fitted maximal effect; on activity change, negative = cytotoxicity: series mostly up to about 77 µM
Summary of the method: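 Luminescence from CellTiter-Glo (30 min, RT) measured viability in the same wells as the beta-lactamase reporter readout. Cells: GeneBLAzer RXR-alpha HEK 293T, 2% charcoal-stripped FBS. Compound exposure 16 hr, 37 C.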

[4] = qHTS assay to identify small molecule antagonists of the retinoid acid receptor (RAR) signaling pathway - cell viability counter screen (AID 1159551); further: nearly all actives have a fitted effect of over 35% in size
Summary of the method: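 C3RL4 cells were seeded overnight at 37 C, then treated with compounds plus 1 uM (final) retinol for 6 h at 37 C. Viability was read as ATP by CellTiter-Glo luminescence after 30 min at room temperature.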

[5] = qHTS assay to identify small molecule agonists of the peroxisome proliferator-activated receptor delta (PPARd) signaling pathway - cell viability counter screen (AID 743211); further: nearly all actives have a fitted effect of over 55% in size; further: potency means the concentration at half of the fitted maximal effect
Summary of the method: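 Read-out: CellTiter-Glo luminescence, 30 min RT, measured in the same wells as the beta-lactamase reporter. Cells: GeneBLAzer PPAR delta UAS-bla HEK293H, 3000 cells/well, compound exposure 17 h at 37C.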

[6] = qHTS assay to identify small molecule antagonists of the peroxisome proliferator-activated receptor delta (PPARd) signaling pathway - cell viability counter screen (AID 743213); further: nearly all actives have a fitted effect of over 50% in size; further: potency means the concentration at half of the fitted maximal effect
Summary of the method: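 HEK293H cells with the PPARd UAS-bla reporter, co-treated 17 h at 37 C with compounds and L165041 (300 nM final), were lysed with CellTiter-Glo. Luminescence indicated viable cell content.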

[7] = qHTS assay to identify small molecule agonists of the farnesoid-X-receptor (FXR) signaling pathway - cell viability counter screen (AID 743218); further: nearly all actives have a fitted effect of over 45% in size; further: potency means the concentration at half of the fitted maximal effect
Summary of the method: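 FXR-UAS-bla HEK 293T cells, plated 5 h at 37 C, were exposed to compounds for 16 h at 37 C. CellTiter-Glo was then added to the same wells as the bla readout; luminescence read after 30 min at room temperature.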

[8] = qHTS assay to identify small molecule antagonists of the farnesoid-X-receptor (FXR) signaling pathway - cell viability counter screen (AID 743221; active means well fitted cell-killing curve with a large enough effect in the repeat runs, not every such curve was filed as active; further: nearly all actives have a fitted effect of over 50% in size; further: potency means the concentration at half of the fitted maximal effect)
Summary of the method: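 HEK 293T FXR-bla cells, 5 h pre-incubation; compound + CDCA 50 uM final, 16 h, 37 C; beta-lactamase FRET read first, then CellTiter-Glo luminescence, 30 min RT.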

[9] = qHTS assay to identify small molecule agonists of the vitamin D receptor (VDR) signaling pathway - cell viability counter screen (AID 743224)
Summary of the method: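 VDR-bla cells were preincubated 4 h at 37C/5% CO2, then exposed to compounds for 16 h. After the 2 h room-temperature bla FRET read, CellTiter-Glo was added to the same wells and luminescence read after 30 min.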

[10] = qHTS assay to identify small molecule antagonists of the vitamin D receptor (VDR) signaling pathway - cell viability counter screen (AID 743225); further: nearly all actives have a fitted effect of over 50% in size; further: potency means the concentration at half of the fitted maximal effect
Summary of the method: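 Viability counter screen run in the same wells as the beta-lactamase reporter assay: HEK 293T VDR-UAS-bla cells, 16 h compound exposure at 37C with 3 nM (final) 1-alpha,25-dihydroxyvitamin D3. CellTiter-Glo luminescence, 30 min, room temperature.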

[11] = molecular target: Retinoic acid receptor RXR-alpha (Homo sapiens) (UniProt P19793); test: qHTS assay to identify small molecule agonists of the RXR signaling pathway (AID 1159527; calls by dose curve; further: nearly all actives have a fitted effect of over 35% in size)
Summary of the method: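 Agonist mode; 9-cis retinoic acid positive control. HEK 293T UAS-bla reporter cells, 2% charcoal-stripped FBS, 16 hr compound exposure at 37 C/5% CO2. LiveBLAzer B/G FRET substrate 2 hr RT; ex 405, em 460/530 nm.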

[12] = qHTS assay to identify small molecule antagonists of the retinoic acid receptor (RAR) signaling pathway (AID 1159552; further: nearly all actives have a fitted effect of over 50% in size; further: potency means the concentration at half of the fitted maximal effect)
Summary of the method: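 Luminescence from a RARE luciferase reporter in C3RL4 cells served as read-out. Cells received compounds together with 1 uM final retinol and incubated 6 hr at 37 C before detection reagent was added for 30 min at room temperature.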

[13] = qHTS assay to identify small molecule agonists of the AP-1 signaling pathway (AID 1159526; calls by dose curve)
[14] = qHTS assay to identify small molecule agonists of the AP-1 signaling pathway - cell viability counter screen (AID 1159525; calls by dose curve; further: nearly all actives have a fitted effect of over 55% in size)
Summary of the method: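 AP-1-bla ME-180 cells in Opti-MEM with 0.5% dialyzed FBS, compound exposure 5 h at 37 C in 15-point titration. Viability read in the same wells as ATP content by CellTiter-Glo luminescence, normalised to tetra-n-octylammonium bromide and DMSO controls.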

[15] = molecular target: Vitamin D3 receptor (Homo sapiens) (UniProt P11473); test: qHTS assay to identify small molecule antagonists of the vitamin D receptor (VDR) signaling pathway (AID 743223; active means well fitted inhibition curve with a large enough effect in the signal ratio in the repeat runs, not every such curve was filed as active; the % refers to the signal ratio)
Summary of the method: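 Beta-lactamase reporter read-out: FRET substrate fluorescence after 2 h at room temperature, following 16 h exposure of VDR-bla cells to test compound plus 3 nM (final) 1alpha,25-dihydroxyvitamin D3 agonist at 37C.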

Sequence of Retinoic acid receptor RXR-alpha (Homo sapiens) (P19793 whole entry, looked up): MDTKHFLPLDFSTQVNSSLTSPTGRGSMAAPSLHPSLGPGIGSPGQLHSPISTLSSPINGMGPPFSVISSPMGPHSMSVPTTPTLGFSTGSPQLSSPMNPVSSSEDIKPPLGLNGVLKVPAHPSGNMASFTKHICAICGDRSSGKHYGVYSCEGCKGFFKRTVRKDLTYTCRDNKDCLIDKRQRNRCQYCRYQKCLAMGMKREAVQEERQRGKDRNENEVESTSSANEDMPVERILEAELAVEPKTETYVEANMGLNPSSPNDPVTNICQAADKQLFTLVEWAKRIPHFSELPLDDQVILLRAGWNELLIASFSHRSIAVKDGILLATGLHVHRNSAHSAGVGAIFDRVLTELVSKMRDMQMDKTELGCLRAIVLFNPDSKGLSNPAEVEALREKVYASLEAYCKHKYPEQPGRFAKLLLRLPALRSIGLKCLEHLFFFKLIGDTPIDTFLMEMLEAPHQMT
Sequence of Vitamin D3 receptor (Homo sapiens) (P11473 whole entry, looked up): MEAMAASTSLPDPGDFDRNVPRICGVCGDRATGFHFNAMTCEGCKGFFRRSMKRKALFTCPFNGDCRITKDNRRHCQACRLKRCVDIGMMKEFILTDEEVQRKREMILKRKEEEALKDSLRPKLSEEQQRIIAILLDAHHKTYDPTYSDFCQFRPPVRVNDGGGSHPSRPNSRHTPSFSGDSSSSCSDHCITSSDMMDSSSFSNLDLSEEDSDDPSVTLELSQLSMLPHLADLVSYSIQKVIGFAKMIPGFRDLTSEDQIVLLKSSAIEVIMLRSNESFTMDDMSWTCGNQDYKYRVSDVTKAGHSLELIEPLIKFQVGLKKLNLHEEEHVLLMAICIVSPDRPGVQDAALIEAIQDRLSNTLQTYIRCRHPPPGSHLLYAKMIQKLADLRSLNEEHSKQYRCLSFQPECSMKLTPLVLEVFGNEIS

[Cl][Dy]([Cl])[Cl]
Potency [1]: inactive
Potency [2]: inactive
Potency [3]: inactive
Potency [4]: inactive

Cc1cc(Br)ccc1NC(=O)CCl
Potency [5]: 24.5 µM (active)
Potency [6]: 24.5 µM (active)
Potency [7]: 24.5 µM (active)
Potency [8]: 19.5 µM (active)
Potency [9]: 12.3 µM (active)
Potency [10]: 19.5 µM (active)
Potency [1]: 27.3 µM (active)
Potency [2]: 19.3 µM (active)
Potency [3]: 21.9 µM (active)
Potency [4]: inactive

Nc1ccc(Cl)c([N+](=O)[O-])c1
Potency [1]: inactive
Potency [2]: 38.6 µM (active)
Potency [11]: inactive
Potency [3]: inactive
Potency [4]: inactive
Potency [12]: inactive

Oc1ccc(C2(c3ccc(O)c(C4CCCCC4)c3)CCCCC2)cc1C1CCCCC1
Potency [1]: 24.3 µM (active)
Potency [2]: 17.2 µM (active)
Potency [3]: 19.5 µM (active)
Potency [12]: 27.3 µM (active)

CC(C=O)c1ccccc1 (centres undefined)
Potency [1]: inactive
Potency [2]: inactive
Potency [13]: inactive
Potency [11]: inactive
Potency [3]: inactive
Potency [4]: inactive
Potency [12]: inactive

O=C(CCN1CCC(c2ccccc2)C1)c1ccc2c(c1)OCCO2 (centres undefined)
Potency [5]: inactive
Potency [6]: inactive
Potency [7]: inactive
Potency [8]: inactive
Potency [10]: inactive
Potency [1]: 26.6 µM (active)
Potency [2]: 33.5 µM (active)
Potency [14]: inactive
Potency [4]: inactive

C=CC(=O)O[C@H]1C[C@@H]2CC[C@@]1(C)C2(C)C
Potency [1]: inactive
Potency [13]: inactive
Potency [11]: inactive
Potency [3]: inactive
Potency [4]: inactive
Potency [12]: inactive

Oc1ccc2c(c1)CCC2
Potency [1]: inactive
Potency [14]: inactive
Potency [13]: inactive
Potency [11]: inactive
Potency [3]: inactive
Potency [4]: inactive
Potency [12]: inactive

O=C(Nc1ccc([N+](=O)[O-])cc1)Nc1ccc([N+](=O)[O-])cc1 (tested in a mixture with another compound)
Potency [1]: inactive
Potency [14]: inactive
Potency [13]: inactive
Potency [11]: inactive
Potency [3]: 0.848 µM (active)
Potency [4]: inactive

O=C1OC(=O)c2cc(-c3ccc4c(c3)C(=O)OC4=O)ccc21
Potency [6]: 54.9 µM (active)
Potency [8]: inactive
Potency [15]: inactive
Potency [9]: 38.9 µM (active)
Potency [10]: inactive
Potency [1]: inactive
Potency [14]: inactive
Potency [3]: inactive
Potency [4]: inactive
Potency [12]: inactive

CCOC(=O)OC(=O)OCC
Potency [1]: inactive
Potency [14]: inactive
Potency [13]: inactive
Potency [11]: inactive
Potency [3]: inactive
Potency [4]: inactive
Potency [12]: inactive

COc1cc(C(C)C)ccc1C
activity, negative = cytotoxicity [1]: -0.985% [at 19 µM] (inactive)
viability change, negative = cytotoxic [14]: 8.58% [at 15.8 µM] (inactive)
activation [11]: -1.52% [at 15.8 µM] (inactive)
activity change, negative = cytotoxicity [3]: 10.4% [at 15.8 µM] (inactive)
activity change, negative = cytotoxicity [4]: -0.431% [at 19 µM] (inactive)
activity, negative = inhibition [12]: 191% [at 19 µM] (inactive)

c1ccc(-c2ccccc2-c2ccccc2)cc1
Potency [1]: inactive
Potency [14]: inactive
Potency [3]: 43.6 µM (active)
Potency [4]: inactive
Potency [12]: inactive

CCN(CC)c1ccc(C=O)c(O)c1
Potency [1]: inactive
Potency [14]: inactive
Potency [13]: inactive
Potency [11]: inactive
Potency [4]: inactive
Potency [12]: inactive

CCc1cccc(C)c1N(C(=O)CS(=O)(=O)O)C(C)COC (centres undefined)
Potency [1]: inactive
Potency [14]: inactive
Potency [11]: inactive
Potency [3]: inactive
Potency [4]: inactive
Potency [12]: inactive
